# Data taken from PubChem BioAssay AID1240 (Sanford-Burnham Center for Chemical Genomics, 2008).
# Out of some 50,000 compounds screened, about 800 (1.6%) showed an effect of 50% or more. Only a selection was taken, and strong results are over-represented in it overall.
# Target: Bcl-2-like protein 10 (Homo sapiens) (UniProt Q9HD36)
# Assay: Phenotype converters, Bcl-B/TR3 peptide binding displacement, primary biochemical FP (AID 1240);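 further: 0% = Bcl-B with tracer peptide and DMSO and 100% = tracer peptide lacking Bcl-B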
# Conditions: GST-Bcl-B / FITC-TR3 peptide fluorescence polarization; stronger effect = higher value; compound at 3.75 mg/L
# Chain of Bcl-2-like protein 10 (Homo sapiens) (Q9HD36 whole entry, looked up): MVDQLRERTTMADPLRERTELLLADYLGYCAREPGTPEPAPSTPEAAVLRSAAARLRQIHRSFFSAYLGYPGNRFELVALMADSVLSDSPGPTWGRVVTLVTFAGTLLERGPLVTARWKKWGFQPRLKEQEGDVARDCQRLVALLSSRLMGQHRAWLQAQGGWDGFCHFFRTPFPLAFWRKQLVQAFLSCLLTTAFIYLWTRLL
row,Compound,displacement [%]
1,CCOc1ccc(/C=C2\SC(=S)N(CCC(=O)N3CCN(C)CC3)C2=O)cc1,1.2
2,Cc1cccc(OCC(=O)O/N=C(\N)c2cccc(C)c2)c1,-9.8
3,O=C(O)CCCN1C(=O)/C(=C\c2cccc(O)c2)SC1=S,0.6
4,Cc1n[nH]c(C)c1Sc1ccccc1N=Cc1cc([N+](=O)[O-])ccc1O,3.6
5,O=c1nc(/C=C/c2cc3c(cc2Br)OCO3)cc(C(F)(F)F)[nH]1,115
6,CC(=O)n1cc(/C=C2\N=C(c3cccs3)OC2=O)c(-c2ccccc2)n1,-0.1
7,CCOC(=O)COc1ccc2cc(-c3nc4ccccc4o3)c(=O)oc2c1,8.8
8,CCCCCCCNc1ccc(NC(=O)c2ccccc2)c2c1C(=O)c1ccccc1C2=O,1.5
9,Cc1ccc(-c2nc3cc(Cl)ccc3o2)cc1NC(=O)c1ccc2c(c1)OCCO2,102
10,COC(=O)C1C(=O)N(C)C(c2ccccc2)C1C(=O)OC (configuration not stated),8.4
11,Cc1cccc(N2C(=O)/C(=C/c3ccc(N(C)C)cc3)SC2=S)c1,-5.4
12,N#C/C(=C\c1ccc(C(=O)O)cc1)C(=O)NCC1CCCO1 (configuration not stated),0
13,Cc1cc([N+](=O)[O-])ccc1-c1ccc(C(=O)Nc2ccc3oc(-c4ccccc4)nc3c2)o1,116
14,COc1ccc(Br)cc1C(=O)Nc1cccc(-c2nc3ncccc3o2)c1C,-3.8
15,CCOC(=O)c1c(NC(=O)c2ccc(Cl)cc2)sc(C(=O)Nc2ccccc2OCC)c1C,3.5
16,Cc1cc(/C=C2/NC(=O)NC2=O)c(-c2ccccc2)n1-c1ccccc1,-5.1
17,NS(=O)(=O)c1ccc(N/C=C/C(=O)c2ccco2)cc1,74.8
18,COc1cc(C(=O)NCc2cccc3ccccc23)cc(OC)c1OC,9.9
19,CC(=O)C1=C(O)C(=O)N(C)C1c1ccccc1[N+](=O)[O-] (configuration not stated),2.8
20,CC(C)COc1ccc(C(=O)Nc2ccc(Cl)cc2)cc1,13.1
21,O=C(CCCN1C(=O)/C(=C\c2cccs2)SC1=S)Nc1ccccc1O,10.6
22,O=C1OC(c2cccc(Cl)c2)=N/C1=C\c1ccc(OC(=O)c2cccc([N+](=O)[O-])c2)cc1,71.9

row,Compound,displacement [%]
1,CCOc1ccc2nc(SC)nc(C)c2c1,-3.6
2,COC(=O)c1ccc(C(=O)OC)c(NC(=O)/C=C/c2ccccc2)c1,8.7
3,COc1ccccc1-c1coc2cc(OC(=O)c3ccc(Cl)cc3Cl)ccc2c1=O,63.9
4,CCOC(=O)C(=O)Nc1nc(C23CC4CC(CC(C4)C2)C3)cs1,3.2
5,CCN1C(=O)c2cccc3c(NC(=O)c4cccs4)ccc1c23,-29.9
6,COc1ccc(C2CC(=O)C3=C(C2)Nc2ccccc2NC3c2cccc(OC)c2OC)cc1OC (configuration not stated),-3.7
7,CC1=C(C(=O)OCC(F)(F)F)C(c2ccccc2)NC(=O)N1 (configuration not stated),7.2
8,CC(=O)Nc1nonc1-c1nc2ccccc2n1Cc1ccc([N+](=O)[O-])cc1,8.1
9,O=C(Nc1ccc(F)cc1)c1ccco1,12.9
10,Cc1ccsc1/C=C1\SC(N2CCN(C)CC2)=NC1=O,3
11,O=C(Nc1cc(Cl)cc(Cl)c1)c1ccc(-c2ccc([N+](=O)[O-])cc2)o1,5.1
12,CCOC(=O)C1=CN(c2ccc(F)cc2)C=C(C(=O)OCC)C1c1cc(OC)c(OC)c(OC)c1,-2.3
13,CCOC(=O)C1=C(O)CSC1=Nc1ccc(C)cc1,-15.6
14,NNC(=O)COc1ccc2c(c1Br)CCCC2,-25.1
15,COC(=O)c1ccc(/C=C2\N=C(c3ccc(C(C)(C)C)cc3)OC2=O)cc1,11.1
16,Cc1cc(C=C2C(=O)c3ccccc3C2=O)c(C)n1-c1ccc(Cl)cc1,100
17,Cc1noc2c1/C(=N\O)CC(c1ccccc1)C2 (configuration not stated),2.6
18,CC(C)NC(=O)COc1ccc(C=C2C(=O)NC(=O)NC2=O)cc1,1.8
19,COc1ccc(C2=NN(c3ccccc3)C(c3ccccc3F)C2)cc1 (configuration not stated),53.9
20,COc1cccc(CN2CCN(C(=O)c3ccccc3OC)CC2)c1,-15.8
21,O=C(CSc1nc2sc3c(c2c(=O)[nH]1)CCCC3)NCc1ccco1,59.8
22,CCCCOc1ccc(/C=C2\SC(=S)N(C(C)C(=O)O)C2=O)cc1OC (configuration not stated),3.8

row,Compound,displacement [%]
1,Cc1ccccc1/C=C1/SC(=Nc2ccc(F)cc2)NC1=O,7.8
2,Cc1ccc(OCC(=O)NC(C)c2ccccc2)cc1C (configuration not stated),89.2
3,Cc1cccc(-n2c(C)cc(C=C3C(=O)c4ccccc4C3=O)c2C)c1,138
4,O=C1NN(c2ccccc2)C(=O)/C1=C/c1ccc(-c2ccccc2Cl)o1,-13.5
5,CCCCN(CCCC)S(=O)(=O)c1ccc(C)cc1,-6.8
6,COc1ccccc1NC(=O)CSc1nc2ccc(N3C(=O)c4ccccc4C3=O)cc2s1,84.2
7,Cc1ccsc1/C=c1\sc2nc3ccccc3n2c1=O,-8.5
8,CCOc1ccc(C(=O)Nc2cccc3nsnc23)cc1Br,78.2
9,Cc1cccc(OCCn2c(N)nc3ccccc32)c1,-10.3
10,O=C1c2ccccc2-c2onc3ccc(NC4CCCCC4)c1c23,59.4
11,O=c1c(-c2ccccc2)[n+]([O-])c2ccccc2n1O,21.7
12,COc1cc(Br)cc(/C=C(\C#N)C(=O)NC2CCCCC2)c1O,-5.3
13,Cc1cc2c(nc3s/c(=C/c4ccccc4)c(=O)n32)c(Br)c1C,-4.6
14,COc1ccc(/C=C2/SC(=O)N(CNc3ccc(Br)cc3C)C2=O)cc1,4.5
15,COc1ccc(CN=Cc2c(O)n(-c3cccc(Cl)c3)c(=O)[nH]c2=O)cc1,81.4
16,O=C1/C(=C\c2ccc(N3N=C(c4ccccc4)CC3c3ccccc3)cc2)SC(=S)N1C1CCS(=O)(=O)C1 (configuration not stated),-14.9
17,Cc1cccc(-c2noc(-c3ccc(Br)cc3)n2)c1,-1.7
18,CCN1C(=O)/C(=C\c2ccc(O)c(OC)c2)SC1=S,-3.9
19,CCOc1ccccc1NC(=S)NCc1ccccc1,3.9
20,CCOC(=O)C1=C(O)/C(=C/c2cccc(O)c2)SC1=Nc1ccc([N+](=O)[O-])cc1,-1.1
21,Cc1ccc(C(=O)N/C(=C/c2ccc(Br)cc2)C(=O)NN)cc1,-31.6
22,CCOC(=O)C1=C(C)N=c2s/c(=C\c3ccc(Cl)cc3)c(=O)n2C1c1ccc2c(c1)OCO2 (configuration not stated),121

row,Compound,displacement [%]
1,CC(C)OP(=O)(OC(C)C)C(Nc1ccc(Br)cc1)c1ccc(O)cc1 (configuration not stated),-13.8
2,COc1cccc(C2NC(=O)NC(C)=C2C(=O)Nc2ccccc2C)c1 (configuration not stated),4.3
3,NS(=O)(=O)c1ccc(N/C=C/C(=O)c2ccc(Cl)c(Cl)c2)cc1,4.8
4,CC(C)CC(NC(=O)c1ccccc1)C(=O)OCC(=O)N1c2ccccc2Sc2ccccc21 (configuration not stated),9.1
5,O=C(Nc1ccccc1C(=O)O)c1ccc(N2C(=O)C3C4C=CC(C4)C3C2=O)cc1 (configuration not stated),-3.6
6,CCOC(=O)C1=C(C)N=c2s/c(=C\c3ccc([N+](=O)[O-])cc3)c(=O)n2C1c1ccc(Cl)cc1 (configuration not stated),9.2
7,O=C(c1ccccc1)N1CCCC2CCCCC21 (configuration not stated),1.6
8,CCCOc1cccc(C(=O)Nc2ccc(F)c([N+](=O)[O-])c2)c1,13.4
9,O=c1oc2cc([N+](=O)[O-])ccc2nc1/C=C(\O)c1cccc(Br)c1,3
10,Cc1ccccc1-c1cc(C(=O)N2CCOCC2)c2ccccc2n1,4
11,COc1ccc(NC(=O)Nc2ccccc2C(F)(F)F)cc1,8.4
12,Fc1ccc(-c2nnn(Cc3c(F)cccc3Cl)n2)cc1,-6.4
13,Cc1ccc(C(=O)NNC(=O)c2ccc3ccccc3c2O)cc1,20.5
14,COC(=O)c1cccc(S(=O)(=O)N2CCOCC2)c1,-16
15,O=C(CCCN1C(=O)/C(=C\c2cccs2)SC1=S)Nc1ccc(F)c(Cl)c1,3.9
16,COC(=O)c1ccc(N/C=C\C(=O)c2ccc3c(c2)OCO3)cc1,23.7
17,CSc1ccc(Cl)c(C(=O)Nc2ccc(Cl)cn2)c1,-39.3
18,O=C(Nc1cccc2nsnc12)c1ccc(Br)o1,69.6
19,COc1ccccc1OCCOc1ccc(/C=C2/C(=O)NC(=O)N(c3ccccc3C)C2=O)cc1OC,76.2
20,O=c1c2ccccc2nc(/C=C/c2ccccc2[N+](=O)[O-])n1-c1cccc2ccccc12,-7
21,O=[N+]([O-])c1ccc2oc(-c3ccccc3)nc2c1,5
22,C=CCOc1ccc(/C=C2/C(=O)NC(=O)N(c3cccc(C)c3)C2=O)cc1OCC,126

row,Compound,displacement [%]
1,COCCN1C(=O)/C(=C\c2ccc3c(c2)OCO3)C(C(=O)OC)=C1C,-8
2,O=[N+]([O-])c1cnc(-c2ccccc2)nc1,-3.2
3,CCOc1ccc(NC(=O)/C=C/c2ccc(Cl)cc2)cc1,10.1
4,O=c1[nH]c(=O)n(-c2ccc(Cl)cc2)c(O)c1/C=C1/C=CC=N1,-46
5,COc1cccc(-c2nnc(-c3ccncc3)o2)c1,6.6
6,CCCCOC(=O)c1ccc(NC(=O)COc2ccc3c(C)cc(=O)oc3c2)cc1,28.5
7,CNc1ccc2[nH]nc3c2c1C(=O)c1ccccc1-3,173
8,C=CCc1ccccc1OCCn1cc(/C=C2/SC(=S)NC2=O)c2ccccc21,5.8
9,C=C1CSc2nc(=O)c3c4c(sc3n21)CCC4,11.7
10,O=C(O)c1cccc(-c2ccc(C=C3C(=O)c4ccccc4C3=O)o2)c1,-2.7
11,CCOC(=O)COc1cc(Br)c(/C=c2\sc3nc4ccccc4n3c2=O)cc1OC,11.1
12,CCCNc1nc(OCC(F)(F)F)nc(OCC(F)(F)F)n1,12.4
13,COc1ccc(CCNC(=O)/C=C\c2ccccc2)cc1OC,6.7
14,Cc1ccccc1NC(=O)c1cc(-c2ccccc2)nc2c(Cl)cccc12,-13.6
15,COc1ccc(/C=C2\C(=O)NN(c3ccc(Cl)c(Cl)c3)C2=O)cc1OC,-13.2
16,COc1cc(/C=C2/C(=O)NC(=S)N(c3ccccc3)C2=O)ccc1OCc1ccc([N+](=O)[O-])cc1,4
17,NC(=O)c1c(NC(=O)c2ccco2)sc2c1CCC2,4.5
18,O=C(N=Nc1c(O)[nH]c2ccc([N+](=O)[O-])cc12)c1cccc(Br)c1,3.3
19,CCOC(=O)C1=C(C)N=c2s/c(=C\c3ccc(OC)c(OC)c3OC)c(=O)n2C1c1ccccc1 (configuration not stated),210
